# Where “and” joins values, the source holds several entries; their conditions need not be identical. Equal entries are not always repeated. Records with an inconclusive call do not appear. Where a call stands in place of a potency, no number is given. Calls of active or inactive are those of the source. Unless noted, the call rests on the fitted dose curve; in most records, active means well fitted curve in the direction sought with a large enough effect; inconclusive means small, poorly fitted or top-dose-only effect, or another doubt; inactive means no such curve, though single readings can be large; an effect the other way counts as inactive or inconclusive.
# What was measured:
# [1] = target: Cytochrome P450 2C9 (Homo sapiens) (UniProt P11712); test: Cytochrome P450 family 2 subfamily C member 9 (CYP2C9) small molecule antagonists: luciferase biochemical (cell-free) qHTS assay (AID 1645842; active means well fitted curve in the direction sought with a large enough effect in the repeat runs; an effect the other way counts as inactive or inconclusive; further: nearly all actives have a fitted effect of over 55% in size; further: potency means the concentration at half of the fitted maximal effect)
# Outline: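 Luminescence, after 20 min with luciferin detection reagent, reflected CYP2C9 turnover during a 1 h NADPH-driven reaction at 37C. Enzyme-substrate mix contained 0.4% bovine serum albumin and was preincubated with compound 10 min at room temperature.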
# Papain (Carica papaya) = Papain (Carica papaya) (UniProt P00784); test: Primary qHTS assay for inhibitors of the protease papain (AID 1645873);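 further: papain turnover of Z-FR-AMC read as the AMC fluorescence gain over 10 min; series mostly up to about 50 µM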
# [2] = Primary qHTS for inhibitors of nuclear receptor binding SET domain protein 2 (NSD2) in an isogenic RCH-ACV NSD2 p.E1099K mutant (9B) (AID 1645876); further: nearly all actives have a fitted effect of over 70% in size; further: potency means the concentration at half of the fitted maximal effect
# [3] = Primary qHTS for inhibitors of nuclear receptor binding SET domain protein 2 (NSD2) in an RCH-ACV wild type WT cells (2C) (AID 1645877); further: nearly all actives have a fitted effect of over 70% in size; further: potency means the concentration at half of the fitted maximal effect
# [4] = target: N-terminal Xaa-Pro-Lys N-methyltransferase 1 (Homo sapiens) (UniProt Q9BV86); test: Confirmatory qHTS for Inhibitors of N-terminal methyltransferase 1 (NTMT1): MTaseGlo Assay (AID 1645874); further: nearly all actives have a fitted effect of over 65% in size; further: potency means the concentration at half of the fitted maximal effect
# Source text: Assay Submitter (PI): Rong Huang Ph.D.
# Purdue University, West Lafayette, IN 47907
# The N-terminal methytransferase 1 is the first methyltransferase that methylates protein alpha-N-amines and plays an important role in regulating cell mitosis, chromatin interactions and DNA repair. It is observed to be over-expressed in various cancer patient tissues like malignant melanoma and colorectal cancer tissues. Knockdown of NTMT1 in cancer cells causes cell mitotic defects and enhances sensitivity to DNA damaging chemotherapeutics. […] These critical cellular processes in which NTMT1 is implicated, coupled with emerging links to cellular dysfunction, strengthen the inference that NTMT1 is a compelling novel anticancer target. Progress have been made in understanding the molecular properties of NTMT1 and the biological consequences of protein alpha-N-terminal methylation, but there are no specific small molecule probes available for NTMT1 to fully characterize its MTase activity. To address this unmet need, a panel of assay is created and established to enable quantitative high-throughput screening (qHTS) for novel, potent, and selective small molecule NTMT1 inhibitors. Two orthogonal qHTS that use different reagents (ThioGlo vs. MTaseGlo) are developed for primary robotic screening against the NCATS chemical library of more than 400,000 small molecules. Identified inhibitors are reacquired, validated, and further characterized.
# MTaseGlo Assay is a luminescence screen that measure the activity of methyltransferases based on the reaction product S-adenosyl homocysteine (SAH). The substrate SAM is converted to SAH upon enzyme activation. MTase-Glo reagent and detection solution convert SAH to ATP and measure the light from the luciferase reaction.
# Materials: NTMT1 enzyme, substrate SPKRIA, control peptide RCC1-6 is provided by the Huang laboratory.
# SEQUENCE No. (e.g., 1, 2, 3, etc.); […] (e.g., Cells, Incubation, Reagent, etc.); VALUE; DESCRIPTION
# 1; Enzyme; 3 uL; Dispense enzyme mixture (final concentrations of 125 nM NTMT1 and 100 uM SAM) into Greiner 1536-well white / solid bottom assay plate (Greiner Bio One, Monroe, NC).
# 2; Compounds; 23 nL; Compounds and controls were transferred via a Kalypsys Pin Tool (Wako USA) equipped with a 1536-slotted pin array (Wako Automation, Richmond, VA)
# 3; Incubation; 15 min; Incubate at room temperature
# 4; Substrate; 1 uL; Dispense 1 uL of substrate at final concentration of 1 uM. Buffer solution was dispensed in control wells. The assay plate was covered with metal lids.
# 5; Incubation; 30 min; Incubate at room temperature, protected from lights.
# 6; Reagent; 1 uL; Dispensed 5x MTase-Glo detection reagent (R) into the assay plate. The plate was covered with metal lids.
# 7; Incubation; 30 min; Incubate the assay plates at room temperature in the dark to allow for SAH to be converted to ADP.
# 8; Reagent; 5 uL; Dispense 5 uL of 1x MTase-Glo Detection Solution (R) to allow for ADP to be converted to ATP which was then detected with a luciferase reaction.
# 9; Centrifuge; 15 sec; Centrifuge the assay plate for 15 seconds at 1000 RPM.
# 10; Incubation; 30 min; Assay plates were incubation at room temperature in the dark.
# 11; Detection; Luminescence; Plates were read on ViewLux detector (PerkinElmer). Data were normalized to no-enzyme (0% activity) and no-inhibitor (DMSO; 100%) controls, and the resulting percent inhibition data were fitted to a 4-parameter Hill equation using GraphPad Prism.
# Cytochrome P450 2C9 (Homo sapiens), sequence (P11712 whole entry, looked up): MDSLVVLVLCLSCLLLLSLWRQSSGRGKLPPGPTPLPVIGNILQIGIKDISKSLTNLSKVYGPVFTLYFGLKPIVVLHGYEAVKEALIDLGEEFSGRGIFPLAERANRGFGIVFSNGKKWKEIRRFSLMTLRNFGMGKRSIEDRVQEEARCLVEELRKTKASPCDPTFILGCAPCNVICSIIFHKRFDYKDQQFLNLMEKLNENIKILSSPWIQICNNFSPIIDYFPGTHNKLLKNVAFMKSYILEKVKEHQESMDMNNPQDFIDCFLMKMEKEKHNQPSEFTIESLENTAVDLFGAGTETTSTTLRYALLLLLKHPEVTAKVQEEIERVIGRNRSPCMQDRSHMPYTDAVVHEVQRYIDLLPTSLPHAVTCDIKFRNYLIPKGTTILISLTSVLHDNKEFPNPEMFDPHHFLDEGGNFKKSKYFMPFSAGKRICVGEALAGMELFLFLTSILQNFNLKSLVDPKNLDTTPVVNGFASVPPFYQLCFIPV
# Papain (Carica papaya), sequence (P00784 whole entry, looked up, the tested form may be a part): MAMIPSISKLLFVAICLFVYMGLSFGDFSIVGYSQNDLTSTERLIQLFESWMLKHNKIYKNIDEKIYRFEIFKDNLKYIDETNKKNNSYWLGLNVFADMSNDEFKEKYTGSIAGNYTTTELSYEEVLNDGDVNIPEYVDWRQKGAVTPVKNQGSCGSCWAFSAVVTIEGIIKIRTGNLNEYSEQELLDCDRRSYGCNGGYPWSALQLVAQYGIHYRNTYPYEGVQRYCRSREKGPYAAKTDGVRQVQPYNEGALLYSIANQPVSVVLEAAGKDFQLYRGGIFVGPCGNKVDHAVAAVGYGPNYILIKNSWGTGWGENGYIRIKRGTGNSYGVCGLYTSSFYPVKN
# N-terminal Xaa-Pro-Lys N-methyltransferase 1 (Homo sapiens), sequence (Q9BV86 whole entry, looked up): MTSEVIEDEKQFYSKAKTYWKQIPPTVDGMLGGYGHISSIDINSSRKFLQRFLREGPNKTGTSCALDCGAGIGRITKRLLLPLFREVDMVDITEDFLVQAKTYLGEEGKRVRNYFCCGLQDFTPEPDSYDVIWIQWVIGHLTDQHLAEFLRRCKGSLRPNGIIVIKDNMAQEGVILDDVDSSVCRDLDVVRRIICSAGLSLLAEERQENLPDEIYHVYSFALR
compound,measurement,setting,value
Clc1ccc(Cn2c(CN3CCCC3)nc3ccccc32)cc1,Potency,[1],12.3 µM (active)
same,outcome,Papain (Carica papaya),inactive
O=C(NCCN1CCOCC1)c1ccc(Cl)cc1,Potency,[1],inactive
same,outcome,Papain (Carica papaya),inactive
same,Potency,[2],inactive
same,Potency,[3],inactive
COc1ccccc1N1CCN(CCCNc2cc(=O)n(C)c(=O)n2C)CC1,Potency,[1],inactive
same,outcome,Papain (Carica papaya),inactive
same,Potency,[2],inactive
same,Potency,[3],inactive
C[N+](C)(C)CCCCCC[N+](C)(C)C,Potency,[1],inactive
same,outcome,Papain (Carica papaya),inactive
same,Potency,[2],inactive
O=c1c(-c2ccc(O)cc2)coc2cc(O)ccc12,Potency,[1],0.213 µM (active)
same,outcome,Papain (Carica papaya),inactive
same,Potency,[4],inactive
Cc1ccc(C(C)(O)c2nc3ccccc3s2)c(C)c1 (stereo unspecified),Potency,[1],3.01 µM (active)
O=C1NCC2(CCN(CCc3ccccc3)CC2)O1,Potency,[1],inactive
same,outcome,Papain (Carica papaya),inactive
same,Potency,[2],inactive
same,Potency,[3],inactive
O=C(O)CCc1nc(-c2ccccc2)c(-c2ccccc2)o1,Potency,[1],inactive
same,outcome,Papain (Carica papaya),inactive
same,Potency,[2],inactive
same,Potency,[3],inactive
CCN(CC)C(=O)c1ccc(O)c(OC)c1,Potency,[1],inactive
same,outcome,Papain (Carica papaya),inactive
same,Potency,[2],inactive
CCN1CCC[C@H]1CNC(=O)c1cc(S(N)(=O)=O)ccc1OC,Potency,[1],inactive
same,outcome,Papain (Carica papaya),inactive
same,Potency,[2],inactive
same,Potency,[3],inactive
CC(C)OC(=O)C(C)(C)Oc1ccc(C(=O)c2ccc(Cl)cc2)cc1,Potency,[1],2.45 µM (active)
same,outcome,Papain (Carica papaya),inactive
same,Potency,[2],inactive
same,Potency,[3],inactive
N#C[C@H]1C[C@H]2C[C@@H]2N1C(=O)[C@@H](N)C12CC3CC(CC(O)(C3)C1)C2,Potency,[1],inactive
COC[C@@H](c1ccc(C(F)(F)F)cc1)N1CCN(C2(C)CCN(C(=O)c3c(C)ncnc3C)CC2)C[C@H]1C,Potency,[1],inactive
CON=C(C(=O)N[C@@H]1C(=O)N2C(C(=O)OCOC(=O)C(C)(C)C)=C(C=Cc3scnc3C)CS[C@H]12)c1csc(N)n1,Potency,[1],12 µM (active)
CC(=O)N[C@@H](CS)C(=O)O,Potency,[1],inactive
same,outcome,Papain (Carica papaya),inactive
same,Potency,[2],inactive
C[C@@H]1CCN(C(=O)CC#N)C[C@H]1N(C)c1ncnc2[nH]ccc12,Potency,[1],inactive
O=C(Nc1ccccc1Br)N[C@@H]1CCN(c2ccc(C(F)(F)F)cn2)C1,Potency,[1],23.9 µM (active)
Cc1ccc([C@@H]2O[C@H](CO)[C@@H](O)[C@H](O)[C@@H]2O)cc1Cc1ccc(-c2ccc(F)cc2)s1,Potency,[1],12 µM (active)
O=c1cc(-c2ccc(O)cc2)oc2cc(O)cc(O)c12,Potency,[1],21.3 µM (active)
same,outcome,Papain (Carica papaya),inactive
same,Potency,[2],5.9 µM (active)
same,Potency,[3],4.68 µM (active)
O=c1c(-c2ccc(O)cc2)coc2cc(OC3O[C@H](CO)[C@H](O)[C@H](O)[C@H]3O)cc(O)c12 (stereo partly specified),Potency,[1],inactive
Clc1ccc(-c2nc3sccn3c2C=NOCc2ccc(Cl)c(Cl)c2)cc1,Potency,[1],3.79 µM (active)
COc1cc(N2CCC(N3CCN(C)CC3)CC2)ccc1Nc1ncnc(Nc2ccccc2S(=O)(=O)C(C)C)n1,Potency,[1],inactive
same,Potency,[2],6.49 µM (active) and 9.34 µM (active)
O=C(O)c1c(Cl)c(Cl)c(Cl)c(Cl)c1-c1c2cc(I)c(=O)c(I)c-2oc2c(I)c(O)c(I)cc12,Potency,[1],10.7 µM (active)
same,Potency,[4],9.55 µM (active)
same,Potency,[3],9.34 µM (active)
C[C@@H](O)[C@H]1C(=O)N2C(C(=O)O)=C(S[C@@H]3CN[C@H](C(=O)N(C)C)C3)[C@H](C)[C@H]12,Potency,[1],inactive
same,Potency,[2],inactive
O=c1[nH]cnc2c1ncn2[C@H]1CC[C@@H](CO)O1,Potency,[1],inactive
same,Potency,[2],inactive
same,Potency,[3],inactive
CCN(CC)CCNC(=O)c1ccc(N)cc1,Potency,[1],inactive
same,Potency,[2],inactive
CC1CCC(C(=O)N(c2cc(C#CC(C)(C)C)sc2C(=O)O)C2CCC(O)CC2)CC1 (stereo unspecified),Potency,[1],inactive
same,Potency,[2],20.9 µM (active)
same,Potency,[3],16.6 µM (active)
OC[C@@H](O)[C@H](O)[C@H](O)[C@@H](O)CO,Potency,[1],inactive
same,Potency,[2],inactive
same,Potency,[3],inactive
COc1cc(NC(=O)c2ccc(-c3ccc(Cl)cc3)o2)cc(OC)c1,Potency,[1],8.49 µM (active)
same,Potency,[2],inactive
CC(C)(C)c1cc(C(=O)O)c(NC(=O)Nc2ccc3[nH]ncc3c2)s1,Potency,[1],0.477 µM (active)
same,Potency,[2],inactive
same,Potency,[3],inactive
CC(C)C(=O)Nc1ncc(-c2cc(C(F)F)nn2-c2c(Cl)cccc2Cl)s1,Potency,[1],5.35 µM (active)
same,Potency,[2],23 µM (active)
COc1cccc2c1CCCC2CCCN1CCN(C2CCCCC2)CC1 (stereo unspecified),Potency,[1],inactive
same,Potency,[2],20.9 µM (active)
same,Potency,[3],20.9 µM (active)
O=C1C[C@@H](c2ccc(O)cc2)Oc2cc(O)cc(O)c21,Potency,[1],5.35 µM (active)
same,Potency,[2],inactive
CCS(=O)(=O)N1CC(CC#N)(n2cc(-c3ncnc4[nH]ccc34)cn2)C1,Potency,[1],inactive
same,Potency,[2],18.6 µM (active)
CC(C)(C)NC(=O)Nc1cccc(Nc2ncc(F)c(NC(C)(C)CO)n2)c1,Potency,[1],23.9 µM (active)
same,Potency,[2],5.78 µM (active)
same,Potency,[3],2.63 µM (active)
